# Measurements as given in the supplement of paper PMC8728848.
# Shown is part of a subset that was picked to be rich in the strongest signals.
# What was measured:
# Experiment in all cases: glycan array binding signal (z-score within array); higher = stronger binding
# Details in all cases: glycan notation: IUPAC condensed, linker removed
# [1] = target: Fuc(a1-2)Gal(b1-3)GlcNAc(b1-2)Man(a1-3)[Fuc(a1-2)Gal(b1-3)GlcNAc(b1-2)Man(a1-6)]Man(b1-4)GlcNAc(b1-4)[Fuc(a1-6)]GlcNAc
# How it was run: (§1)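 From the Consortium for Functional Glycomics database, 3228 arrays were curated, keeping only those whose protein sequence was available. Binding is given as a within-array Z-score averaged across arrays sharing a protein sequence and across linkers. Negative Z-scores can be read as non-binding.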
# [2] = target: Fuc(a1-2)Gal(b1-3)GlcNAc(b1-3)[Neu5Ac(a2-6)Gal(b1-4)GlcNAc(b1-6)]Gal(b1-4)Glc
# How it was run: as §1
# [3] = target: Fuc(a1-2)Gal(b1-4)GlcNAc(b1-2)[Fuc(a1-2)Gal(b1-4)GlcNAc(b1-4)]Man(a1-3)[Fuc(a1-2)Gal(b1-4)GlcNAc(b1-2)Man(a1-6)]Man(b1-4)GlcNAc(b1-4)GlcNAc
# How it was run: as §1
# [4] = target: Fuc(a1-2)Gal(b1-4)GlcNAc(b1-6)GalNAc
# How it was run: as §1
# [5] = target: Fuc(a1-2)Gal6S(b1-3)GlcNAc6S
# How it was run: as §1
# [6] = target: Fuc(a1-2)[Gal(a1-3)]Gal(b1-3)GlcNAc(b1-2)Man(a1-3)[Fuc(a1-2)[Gal(a1-3)]Gal(b1-3)GlcNAc(b1-2)Man(a1-6)]Man(b1-4)GlcNAc(b1-4)GlcNAc
# How it was run: as §1
# [7] = target: Fuc(a1-2)[Gal(a1-3)]Gal(b1-3)GlcNAc(b1-6)GalNAc
# How it was run: as §1
# [8] = target: Fuc(a1-2)[Gal(a1-3)]Gal(b1-4)GlcNAc
# How it was run: as §1
# [9] = target: Fuc(a1-2)[Gal(a1-3)]Gal(b1-4)[Fuc(a1-3)]GlcNAc(b1-3)GalNAc
# How it was run: as §1
# [10] = target: Fuc(a1-2)[GalNAc(a1-3)]Gal(b1-4)GlcNAc(b1-2)Man(a1-3)[Fuc(a1-2)[GalNAc(a1-3)]Gal(b1-4)GlcNAc(b1-2)Man(a1-6)]Man(b1-4)GlcNAc(b1-4)[Fuc(a1-6)]GlcNAc
# How it was run: as §1
# [11] = target: Fuc(a1-2)[GalNAc(b1-3)]Gal
# How it was run: as §1
# [12] = target: Fuc(a1-4)GlcNAc
# How it was run: as §1
# [13] = target: Gal(a1-3)Gal(b1-3)[Fuc(a1-4)]GlcNAc(b1-2)Man(a1-3)[Gal(a1-3)Gal(b1-3)[Fuc(a1-4)]GlcNAc(b1-2)Man(a1-6)]Man(b1-4)GlcNAc(b1-4)GlcNAc
# How it was run: as §1
# [14] = target: Gal(a1-3)GalNAc
# How it was run: as §1
# [15] = target: Gal(b1-3)Gal(b1-4)GlcNAc
# How it was run: as §1
# [16] = target: Gal(b1-3)GlcNAc(a1-6)Gal(b1-4)GlcNAc
# How it was run: as §1
# [17] = target: Gal(b1-3)GlcNAc(b1-3)Gal(b1-4)GlcNAc(b1-2)Man(a1-3)[Gal(b1-3)GlcNAc(b1-3)Gal(b1-4)GlcNAc(b1-2)Man(a1-6)]Man(b1-4)GlcNAc(b1-4)GlcNAc
# How it was run: as §1
# [18] = target: Gal(b1-3)GlcNAc(b1-6)Gal(b1-4)GlcNAc
# How it was run: as §1
# [19] = target: Gal(b1-3)GlcNAc(b1-6)GalNAc
# How it was run: as §1
# [20] = target: Gal(b1-4)Gal
# How it was run: as §1
# [21] = target: Gal(b1-4)Glc6S
# How it was run: as §1
# [22] = target: Gal(b1-4)GlcNAc(a1-6)Gal(b1-4)GlcNAc
# How it was run: as §1
# [23] = target: Gal(b1-4)GlcNAc(b1-2)[Gal(b1-4)GlcNAc(b1-4)]Man(a1-3)[Gal(b1-4)GlcNAc(b1-2)[Gal(b1-4)GlcNAc(b1-6)]Man(a1-6)]Man(b1-4)GlcNAc(b1-4)GlcNAc
# How it was run: as §1
# [24] = target: Gal(b1-4)GlcNAc(b1-2)[Gal(b1-4)GlcNAc(b1-6)]Man(a1-6)[Gal(b1-4)GlcNAc(b1-2)Man(a1-3)]Man(b1-4)GlcNAc(b1-4)[Fuc(a1-6)]GlcNAc
# How it was run: as §1
# [25] = target: Gal(b1-4)GlcNAc(b1-3)Gal(b1-3)GalNAc
# How it was run: as §1
# [26] = target: Gal(b1-4)GlcNAc(b1-3)Gal(b1-4)[Fuc(a1-3)]GlcNAc(b1-3)Gal(b1-4)[Fuc(a1-3)]GlcNAc
# How it was run: as §1
# [27] = target: Gal(b1-4)GlcNAc(b1-6)GalNAc
# How it was run: as §1
# [28] = target: Gal3S(b1-4)[Fuc(a1-3)]GlcNAc
# How it was run: as §1
# [29] = target: Gal6S(b1-4)GlcNAc
# How it was run: as §1
# [30] = target: GalNAc(a1-3)Gal
# How it was run: as §1
binder,measurement,setting,value
"MGL2 (Mus musculus), Q8JZN1 (protein) MTMRYENFQNLEREEKNQEMRNGDKKGGMESPKFALIPSQSFLWRILSWTHLLLFSLGLSLLLLVVISVIGSQNSQLRRDLGTLRAILDNTTSKIKAEFQSLDSRADNFEKGISSLKVDVEDHRQELQAGRDLSQKVTSLESTLEKREQALKTDLSDLTDHVQQLETDLKALTCQLANLKNNGSEVACCPLHWTEHEGSCYWFSESEKSWPEADKYCRLENSHLVVVNSLEEQNFLQNRLANVLSWMGLTDQNGPWRWVDGTDFDKGFKNWRPLQPDNWHGHMLGGGEDCAHFSYDGRWNDDVCQRHYHWICETELGKASSAHSPQLIASVP",glycan array binding signal (z-score),[1],-0.201
same,glycan array binding signal (z-score),[2],-0.188
same,glycan array binding signal (z-score),[3],-0.106
same,glycan array binding signal (z-score),[4],1.79
same,glycan array binding signal (z-score),[5],0.028
same,glycan array binding signal (z-score),[6],-0.255
same,glycan array binding signal (z-score),[7],0.323
same,glycan array binding signal (z-score),[8],-0.162
same,glycan array binding signal (z-score),[9],-0.252
same,glycan array binding signal (z-score),[10],-0.211
same,glycan array binding signal (z-score),[11],12.2
same,glycan array binding signal (z-score),[12],0.024
same,glycan array binding signal (z-score),[13],-0.193
same,glycan array binding signal (z-score),[14],-0.18
same,glycan array binding signal (z-score),[15],-0.137
same,glycan array binding signal (z-score),[16],0.067
same,glycan array binding signal (z-score),[17],-0.097
same,glycan array binding signal (z-score),[18],-0.035
same,glycan array binding signal (z-score),[19],2.02
same,glycan array binding signal (z-score),[20],-0.267
same,glycan array binding signal (z-score),[21],-0.225
same,glycan array binding signal (z-score),[22],-0.091
same,glycan array binding signal (z-score),[23],-0.247
same,glycan array binding signal (z-score),[24],-0.193
same,glycan array binding signal (z-score),[25],-0.14
same,glycan array binding signal (z-score),[26],-0.1
same,glycan array binding signal (z-score),[27],3.5
same,glycan array binding signal (z-score),[28],-0.228
same,glycan array binding signal (z-score),[29],-0.276
same,glycan array binding signal (z-score),[30],1.48
